Data on five molecules can be found in PubChem BioAssay.

Assay [1] can be described thus: E. coli DRC41 culture turbidity changes, primary screen, E. coli filamentation inducer project, strain DRC41, OD650, 48 h (AID 1152).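 Note: E. coli MC1000 strain DRC41 lacking acrAB efflux pump and sulA.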 The following applies: E. coli DRC41 (acrAB sulA), higher = more signal, called active from +8 up or from −8 down.
Assay [2] is described as follows: small-molecule binders of probe aLefty1, primary screen, biochemical, small-molecule microarray, 635/667 nm fluorescence (AID 1153).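 Note: score merges spot fluorescence with signal-to-noise ratio from the scanned slide images.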 The following applies: higher = more signal.
Assay [3] can be described thus: PSAC antagonists in infected red cells, primary screen, cell-based, P. falciparum Indochina, OD700, 1 h (AID 1154). The following applies: P. falciparum Indochina infected RBC osmotic lysis, higher = more signal, called active from +8 up or from −8 down.
Assay [4] is described as follows: PSAC antagonists in infected red cells, primary screen, cell-based, P. falciparum Indochina, OD700, 2 h (AID 1155).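 Note: lysis reports solute entry through the parasite surface anion channel PSAC; channel blockers reduce lysis of infected cells.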 The following applies: P. falciparum Indochina infected erythrocytes, osmotic lysis OD700; higher = more signal, called active from +8 up or from −8 down.
The nature of assay [5]: osmotic lysis modulators in infected erythrocytes, primary screen, PSAC antagonist project, cell-based, P. falciparum Indochina, OD700, 3 h (AID 1156). The following applies: higher = more signal, called active from +8 up or from −8 down.
The nature of assay [6]: PSAC antagonists in infected red cells, primary screen, cell-based, P. falciparum Indochina, OD700, 18 h (AID 1157). The following applies: P. falciparum Indochina infected erythrocytes, osmotic lysis OD700, 18 h; higher = more signal, called active from +8 up or from −8 down.
The nature of assay [7]: modulators of S6 phosphorylation in cells, primary screen, cell-based, A549, cytoblot, luminescence, serum-stimulated (AID 1158).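 Note: serum-stimulated A549 lung adenocarcinoma cells; signal is phosphorylated S6 detected by cytoblot immunostaining with HRP secondary.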 The following applies: A549 phospho-S6 cytoblot, 5 h, higher = more signal.
Assay [8] addresses NADPH oxidase 2 (Homo sapiens) (UniProt P04839). In words: NOX2-dependent H2O2 signal modulators, primary screen, NOX inhibitor project, cell-based, HEK293-NOX2, PMA-stimulated, Amplex Red fluorescence (AID 1159). Note: test concentration not given here. The following applies: 45 min, higher = more signal, called active from +8 up or from −8 down.
In assay [9] the target is NADPH oxidase 4 (Homo sapiens) (UniProt Q9NPH5). As to the kind of experiment: NOX4-dependent H2O2 signal modulators, primary screen, NOX inhibitor project, cell-based, HEK293-NOX4, tetracycline-induced, Amplex Red fluorescence (AID 1160). The following applies: 45 min, higher = more signal, called active from +8 up or from −8 down.
Assay [10] has as its target NADPH oxidase 5 (Homo sapiens) (UniProt Q96PH1). As to the kind of experiment: NOX5-dependent H2O2 signal modulators, primary screen, NOX inhibitor project, cell-based, HEK293-NOX5, Amplex Red fluorescence (AID 1161). The following applies: HEK293-NOX5, ionomycin, 45 min, higher = more signal.
Assay [11] can be described thus: A549 cell viability effects, profiling panel, calcein-AM fluorescence, 48 h, basal (AID 1162). Note: test concentration not given here. The following applies: higher = more signal.
The nature of assay [12]: adipocyte viability effects, profiling panel, cell-based, 3T3-L1 adipocytes, calcein-AM fluorescence, 48 h, basal (AID 1163). Note: test concentration not given here. The following applies: 3T3-L1 adipocytes viability, higher = more signal.
Assay [13] can be described thus: HepG2 cell viability effects, profiling panel, calcein-AM fluorescence, 48 h, basal (AID 1164). Note: test concentration not given here. The following applies: higher = more signal.
Assay [14] in a line: MM1S cell viability effects, profiling panel, calcein-AM fluorescence, 48 h, basal (AID 1165).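 Note: viability of MM1S multiple myeloma cells under basal unstimulated conditions; test concentration not given here.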 The following applies: higher = more signal.
Assay [15] can be described thus: basal RPMI8226 viability, no added stimulus, profiling panel, cell-based, calcein-AM fluorescence, 48 h, PK04 Diversity Set (AID 1166).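 Note: cells grown under basal conditions without added stimulus; test concentration not given here.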 The following applies: RPMI8226 myeloma viability, higher = more signal.
Assay [16] is described as follows: basal HepG2 mitochondrial membrane potential changes, profiling panel, cell-based, JC-1 fluorescence, 24 h, 100 nL compound (AID 1167). Note: test concentration not given here. The following applies: higher = more signal.
A short description of assay [17]: basal 3T3-L1 adipocyte mitochondrial potential changes, profiling panel, cell-based, JC-1 fluorescence, 3T3-L1 adipocytes, 24 h, 100 nL compound (AID 1168). Note: test concentration not given here. The following applies: JC-1 mitochondrial fluorescence, higher = more signal, called active from +8 up or from −8 down.
The nature of assay [18]: basal RPMI8226 mitochondrial membrane potential changes, profiling panel, cell-based, JC-1 fluorescence, 24 h, 100 nL compound (AID 1169). Note: test concentration not given here. The following applies: RPMI8226 myeloma, JC-1 mitochondrial potential fluorescence, higher = more signal.
Assay [19] can be described thus: basal MM1S mitochondrial membrane potential changes, profiling panel, cell-based, JC-1 fluorescence, 24 h, 100 nL compound (AID 1170). Note: test concentration not given here. The following applies: higher = more signal.
Assay [20] is described as follows: A549 lung cancer cell viability effects, profiling panel, resazurin fluorescence, 24 h, PK04 Diversity Set (AID 1171). Note: test concentration not given here. The following applies: higher = more signal, called active from +8 up or from −8 down.

Activity calls are given as the source filed them.

Sequence of NADPH oxidase 5 (Homo sapiens) (Q96PH1 whole entry, looked up): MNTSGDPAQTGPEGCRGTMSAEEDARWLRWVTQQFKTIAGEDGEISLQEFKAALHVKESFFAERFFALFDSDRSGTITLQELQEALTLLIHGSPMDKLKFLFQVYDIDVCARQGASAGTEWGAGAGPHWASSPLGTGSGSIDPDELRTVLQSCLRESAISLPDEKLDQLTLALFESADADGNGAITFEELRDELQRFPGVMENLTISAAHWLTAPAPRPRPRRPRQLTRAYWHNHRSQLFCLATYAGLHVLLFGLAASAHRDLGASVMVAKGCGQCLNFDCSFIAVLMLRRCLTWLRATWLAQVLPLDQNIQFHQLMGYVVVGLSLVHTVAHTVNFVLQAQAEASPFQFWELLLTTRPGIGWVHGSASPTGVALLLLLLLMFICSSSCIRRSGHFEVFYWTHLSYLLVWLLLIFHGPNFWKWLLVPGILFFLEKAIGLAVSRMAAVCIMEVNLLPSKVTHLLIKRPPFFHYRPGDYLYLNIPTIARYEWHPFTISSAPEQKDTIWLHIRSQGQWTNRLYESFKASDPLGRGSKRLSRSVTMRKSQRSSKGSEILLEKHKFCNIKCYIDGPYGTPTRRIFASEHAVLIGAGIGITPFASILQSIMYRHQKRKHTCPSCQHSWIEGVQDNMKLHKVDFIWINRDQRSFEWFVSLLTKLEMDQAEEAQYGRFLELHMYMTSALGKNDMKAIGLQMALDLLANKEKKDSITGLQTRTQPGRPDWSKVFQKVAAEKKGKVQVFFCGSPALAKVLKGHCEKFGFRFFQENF
Sequence of NADPH oxidase 4 (Homo sapiens) (Q9NPH5 whole entry, looked up): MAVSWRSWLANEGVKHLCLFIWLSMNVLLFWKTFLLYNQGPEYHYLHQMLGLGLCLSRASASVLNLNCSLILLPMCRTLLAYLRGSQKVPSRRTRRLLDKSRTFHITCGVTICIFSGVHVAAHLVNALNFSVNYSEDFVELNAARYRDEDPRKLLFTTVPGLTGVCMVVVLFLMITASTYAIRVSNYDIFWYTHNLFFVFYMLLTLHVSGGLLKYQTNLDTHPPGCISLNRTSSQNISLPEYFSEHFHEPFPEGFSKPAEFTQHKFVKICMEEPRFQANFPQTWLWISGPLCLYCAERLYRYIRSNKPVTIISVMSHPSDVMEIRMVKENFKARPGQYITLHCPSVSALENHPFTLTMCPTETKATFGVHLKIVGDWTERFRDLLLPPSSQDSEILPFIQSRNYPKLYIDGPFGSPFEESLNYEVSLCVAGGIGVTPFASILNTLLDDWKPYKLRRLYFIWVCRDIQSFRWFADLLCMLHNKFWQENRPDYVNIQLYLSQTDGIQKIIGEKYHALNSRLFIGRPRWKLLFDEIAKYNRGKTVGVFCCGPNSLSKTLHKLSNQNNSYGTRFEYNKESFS
Sequence of NADPH oxidase 2 (Homo sapiens) (P04839 whole entry, looked up): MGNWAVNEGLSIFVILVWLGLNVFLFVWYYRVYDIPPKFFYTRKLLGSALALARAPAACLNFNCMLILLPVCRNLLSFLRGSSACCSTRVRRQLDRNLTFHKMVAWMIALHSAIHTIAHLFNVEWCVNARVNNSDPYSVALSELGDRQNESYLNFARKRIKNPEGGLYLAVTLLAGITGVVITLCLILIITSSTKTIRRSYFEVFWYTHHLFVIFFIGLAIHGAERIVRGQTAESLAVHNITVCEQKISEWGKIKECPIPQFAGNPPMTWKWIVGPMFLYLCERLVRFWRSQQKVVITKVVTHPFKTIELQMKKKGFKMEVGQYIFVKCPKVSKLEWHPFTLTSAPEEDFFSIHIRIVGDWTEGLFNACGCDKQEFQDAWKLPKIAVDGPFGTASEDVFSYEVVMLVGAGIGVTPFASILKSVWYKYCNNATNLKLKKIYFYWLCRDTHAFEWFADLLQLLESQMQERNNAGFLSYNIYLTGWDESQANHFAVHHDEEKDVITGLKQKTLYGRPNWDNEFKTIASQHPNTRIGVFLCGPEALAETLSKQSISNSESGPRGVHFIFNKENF

With `C=C(COC)C(=O)CC[C@@H](OC(=O)c1cccnc1)c1ccc(CO)o1`, the z-score in assay [1] was 0.272 (inactive); in assay [3] it was 1.47 (inactive); in assay [4], 0.145 (inactive); in assay [5], 0.0755 (inactive); in [6], 0.038 (inactive); in assay [7], -0.0125. Besides, the z-score is 1.59 (inactive) in assay [8]; 0.304 (inactive) in assay [9]; 0.21 in assay [10]; 0.408 in [11]; -0.615 in assay [12]; 0.0726 in assay [13]. The z-score is -0.193 in [14]; -0.205 in assay [15]; -0.178 in assay [16]; -0.294 (inactive) in [17]; 0.0598 in assay [18]; 0.627 in assay [19]. Also, the z-score in assay [20] is 0.709 (inactive). For the same molecule, the composite z-score in [2] is -0.0536.
For the molecule `NC(=O)NCC#Cc1ccc2c(c1)[C@]1(C(=O)N2)[C@H](C(=O)NC[C@H](O)c2ccccc2)[C@H]2C(=O)O[C@H](c3ccccc3)[C@H](c3ccccc3)N2[C@@H]1c1ccc(O)cc1`, the z-score is -0.765 (inactive) in [1]; 0.397 (inactive) in [3]; -0.0004 (inactive) in [4]; 2.63 (inactive) in assay [5]; -0.048 (inactive) in assay [6]; -0.0546 in assay [7]. Moreover, the z-score in assay [8] is 1.3 (inactive); in assay [9], 0.02 (inactive); in assay [10], 0.404; in [11], 0.423; in [12], -1.13; in assay [13] it was -0.284. Further, the z-score in [14] was -1.32; in assay [15], 0.579; in [16], -3.36; in assay [17] it was -2.46 (inactive); in assay [18] it was -1.16; in [19] it was -1.49. In addition, in [20], the z-score is -0.471 (inactive). For the same molecule, the composite z-score in assay [2] was -0.149.
For the molecule `COCCOC(=O)N1C(=O)[C@@]2(c3cc(C#CCNC(N)=O)ccc31)[C@H](c1ccc(O)cc1)N1[C@H](c3ccccc3)[C@H](c3ccccc3)OC(=O)[C@H]1[C@@H]2C(=O)NC[C@H](O)c1ccccc1`, the z-score in [1] was -0.388 (inactive); in assay [3] it was 1.3 (inactive); in [4], 1.1 (inactive); in assay [5], 0.205 (inactive); in assay [6] it was 0.559 (inactive); in [7] it was 0.155. Besides, the z-score was 1.01 (inactive) in [8]; 0.326 (inactive) in assay [9]; 0.253 in [10]; -0.276 in assay [11]; -0.202 in [12]; 0.108 in [13]. The z-score in assay [14] was 0.208; in assay [15], -0.197; in assay [16], -1.48; in [17], -0.563 (inactive); in assay [18], 0.326; in [19], -0.0292. Besides, the z-score in assay [20] was -0.803 (inactive). This molecule also registered a composite z-score in assay [2] of 0.101.
As to `COC(=O)[C@@]1(Cc2ccccc2)[C@H]2c3cc(C(=O)N4CCCC4)n(C)c3C[C@H]2CN1C(=O)c1ccccc1`, the z-score in [1] was -0.308 (inactive); in [3], 1.54 (inactive); in [4], -0.0273 (inactive); in assay [5] it was 0.835 (inactive); in [6] it was 0.396 (inactive); in assay [7], -0.0948. Moreover, the z-score in assay [8] was -0.153 (inactive); in assay [9] it was -0.653 (inactive); in [10], -1.45; in [11], -1.14; in assay [12] it was 0.167; in assay [13] it was -1.24. The z-score in [14] was 0.143; in [15], -0.284; in assay [16], 0.533; in assay [17], -0.469 (inactive); in [18], -0.0143; in assay [19] it was -0.827. In addition, the z-score in [20] was -0.526 (inactive). This molecule gave a composite z-score in [2] of 0.321.
As to `CCCCC=C[C@@H](NC(=O)c1cccs1)c1ccccc1`, the z-score in assay [1] is -1.05 (inactive); in assay [3] it was 4.38 (inactive); in assay [4], 0.669 (inactive); in assay [5] it was 0.66 (inactive); in [6] it was 1.38 (inactive); in assay [7], 0.221. The z-score in assay [8] is -0.99 (inactive); in [9], -0.568 (inactive); in assay [10], 1.18; in assay [11], -2.03; in assay [12] it was -0.906; in assay [13] it was -1.92. Moreover, the z-score in [14] is -1.66; in assay [15], -4.69; in assay [16] it was -0.503; in assay [17], 0.482 (inactive); in [18], -0.817; in [19], -1.73. Moreover, the z-score in [20] is -1.49 (inactive). Besides, the composite z-score in [2] stood at 0.762.
